Measurements: PubChem BioAssay
Activity calls are given as the source filed them.

Assays:
[1] = test system: PRMT1 (protein arginine N-methyltransferase 1); assay: small molecules binding arginine methyltransferase PRMT1 – biochemical, small-molecule microarray, 635 nm fluorescence, primary screen (AID 1088); conditions: higher = more signal;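 further: binding of Prmt1 protein to compounds spotted on small-molecule microarray slides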
[2] = growth effects on S. cerevisiae YJM789 – YJM789 clinical isolate, OD600, 24 h, basal, primary screen (AID 1089); conditions: higher = more signal, called active from +8 up or from −8 down;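 further: growth of clinical yeast isolate S. cerevisiae YJM 789 seeded 1000 cells per well; test concentration not given here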
[3] = S. pombe growth modifiers, basal conditions – strain 972, OD600, 24 h, no modulator, primary screen (AID 1090);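 further: basal condition with compound alone and no growth modifier present; test concentration not given here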; conditions: S. pombe 972 growth, higher = more signal, called active from +8 up or from −8 down
[4] = budding yeast growth modifiers under rapamycin – strain BY4716, OD600, 96 h, primary screen (AID 1091); further: test concentration not given here; conditions: S. cerevisiae BY4716 + rapamycin, higher = more signal, called active from +8 up or from −8 down
[5] = biological target: Torsin-1A-interacting protein 2 (Homo sapiens) (UniProt Q8NFQ8); assay: small molecules binding lysate-expressed LULL1 – cell lysate, human LULL1 lysate, 635/667 nm fluorescence, primary screen (AID 1092); conditions: small-molecule microarray, hLULL1 lysate binding, 635 nm fluorescence; higher = more signal;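 further: probe is lysate of COS7 cells overexpressing human LULL1; score merges per-feature 667 nm fluorescence with signal-to-noise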
[6] = optical density change of DRC41 E. coli – strain DRC41, OD650, 24 h, E. coli filamentation project, primary screen (AID 1093);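 further: MC1000 strain lacking acrAB efflux and sulA so SOS filamentation is blocked; test concentration not given here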; conditions: E. coli DRC41 growth, higher = more signal, called active from +8 up or from −8 down
[7] = probe aLefty2 binding to arrayed compounds – biochemical, biotinylated probe, 635/667 nm fluorescence, primary screen (AID 1094); conditions: small-molecule microarray, higher = more signal;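 further: score merges spot fluorescence near 667 nm with spot signal-to-noise ratio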
[8] = test system: Noggin (protein binding on small-molecule microarray); assay: small molecules binding Noggin protein – biochemical, 635/667 nm fluorescence, primary screen (AID 1095); conditions: 635 nm fluorescence, higher = more signal;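 further: score merges 667 nm feature fluorescence with signal to noise over triplicate slides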
[9] = biological target: Neurogenic locus notch homolog protein 3 (Homo sapiens) (UniProt Q9UM47); assay: small molecules binding NOTCH3 protein – biochemical, 635/667 nm fluorescence, primary screen (AID 1096); conditions: small-molecule microarray, 635 nm fluorescence, higher = more signal
[10] = probe aEGFR binding to arrayed compounds – biochemical, biotinylated probe, 635/667 nm fluorescence, primary screen (AID 1097); conditions: small-molecule microarray, higher = more signal;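 further: probe is a biotinylated anti-EGFR antibody binding compounds printed on slides; score combines fluorescence near 667 nm and signal to noise of each spot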

Torsin-1A-interacting protein 2 (Homo sapiens), sequence (Q8NFQ8 whole entry, looked up): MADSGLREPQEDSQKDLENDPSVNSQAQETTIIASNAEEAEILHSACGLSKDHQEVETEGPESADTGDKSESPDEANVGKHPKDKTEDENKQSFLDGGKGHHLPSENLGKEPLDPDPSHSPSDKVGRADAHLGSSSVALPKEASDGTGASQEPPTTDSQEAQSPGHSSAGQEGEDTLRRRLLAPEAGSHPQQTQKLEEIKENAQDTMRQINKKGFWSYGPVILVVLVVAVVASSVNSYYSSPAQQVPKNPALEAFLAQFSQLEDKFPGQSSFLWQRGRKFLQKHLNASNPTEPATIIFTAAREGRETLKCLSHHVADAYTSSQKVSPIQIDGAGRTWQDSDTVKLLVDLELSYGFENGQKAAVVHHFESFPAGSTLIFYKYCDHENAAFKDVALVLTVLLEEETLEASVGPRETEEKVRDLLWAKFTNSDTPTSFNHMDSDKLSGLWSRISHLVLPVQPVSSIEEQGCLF
Neurogenic locus notch homolog protein 3 (Homo sapiens), sequence (Q9UM47 whole entry, looked up): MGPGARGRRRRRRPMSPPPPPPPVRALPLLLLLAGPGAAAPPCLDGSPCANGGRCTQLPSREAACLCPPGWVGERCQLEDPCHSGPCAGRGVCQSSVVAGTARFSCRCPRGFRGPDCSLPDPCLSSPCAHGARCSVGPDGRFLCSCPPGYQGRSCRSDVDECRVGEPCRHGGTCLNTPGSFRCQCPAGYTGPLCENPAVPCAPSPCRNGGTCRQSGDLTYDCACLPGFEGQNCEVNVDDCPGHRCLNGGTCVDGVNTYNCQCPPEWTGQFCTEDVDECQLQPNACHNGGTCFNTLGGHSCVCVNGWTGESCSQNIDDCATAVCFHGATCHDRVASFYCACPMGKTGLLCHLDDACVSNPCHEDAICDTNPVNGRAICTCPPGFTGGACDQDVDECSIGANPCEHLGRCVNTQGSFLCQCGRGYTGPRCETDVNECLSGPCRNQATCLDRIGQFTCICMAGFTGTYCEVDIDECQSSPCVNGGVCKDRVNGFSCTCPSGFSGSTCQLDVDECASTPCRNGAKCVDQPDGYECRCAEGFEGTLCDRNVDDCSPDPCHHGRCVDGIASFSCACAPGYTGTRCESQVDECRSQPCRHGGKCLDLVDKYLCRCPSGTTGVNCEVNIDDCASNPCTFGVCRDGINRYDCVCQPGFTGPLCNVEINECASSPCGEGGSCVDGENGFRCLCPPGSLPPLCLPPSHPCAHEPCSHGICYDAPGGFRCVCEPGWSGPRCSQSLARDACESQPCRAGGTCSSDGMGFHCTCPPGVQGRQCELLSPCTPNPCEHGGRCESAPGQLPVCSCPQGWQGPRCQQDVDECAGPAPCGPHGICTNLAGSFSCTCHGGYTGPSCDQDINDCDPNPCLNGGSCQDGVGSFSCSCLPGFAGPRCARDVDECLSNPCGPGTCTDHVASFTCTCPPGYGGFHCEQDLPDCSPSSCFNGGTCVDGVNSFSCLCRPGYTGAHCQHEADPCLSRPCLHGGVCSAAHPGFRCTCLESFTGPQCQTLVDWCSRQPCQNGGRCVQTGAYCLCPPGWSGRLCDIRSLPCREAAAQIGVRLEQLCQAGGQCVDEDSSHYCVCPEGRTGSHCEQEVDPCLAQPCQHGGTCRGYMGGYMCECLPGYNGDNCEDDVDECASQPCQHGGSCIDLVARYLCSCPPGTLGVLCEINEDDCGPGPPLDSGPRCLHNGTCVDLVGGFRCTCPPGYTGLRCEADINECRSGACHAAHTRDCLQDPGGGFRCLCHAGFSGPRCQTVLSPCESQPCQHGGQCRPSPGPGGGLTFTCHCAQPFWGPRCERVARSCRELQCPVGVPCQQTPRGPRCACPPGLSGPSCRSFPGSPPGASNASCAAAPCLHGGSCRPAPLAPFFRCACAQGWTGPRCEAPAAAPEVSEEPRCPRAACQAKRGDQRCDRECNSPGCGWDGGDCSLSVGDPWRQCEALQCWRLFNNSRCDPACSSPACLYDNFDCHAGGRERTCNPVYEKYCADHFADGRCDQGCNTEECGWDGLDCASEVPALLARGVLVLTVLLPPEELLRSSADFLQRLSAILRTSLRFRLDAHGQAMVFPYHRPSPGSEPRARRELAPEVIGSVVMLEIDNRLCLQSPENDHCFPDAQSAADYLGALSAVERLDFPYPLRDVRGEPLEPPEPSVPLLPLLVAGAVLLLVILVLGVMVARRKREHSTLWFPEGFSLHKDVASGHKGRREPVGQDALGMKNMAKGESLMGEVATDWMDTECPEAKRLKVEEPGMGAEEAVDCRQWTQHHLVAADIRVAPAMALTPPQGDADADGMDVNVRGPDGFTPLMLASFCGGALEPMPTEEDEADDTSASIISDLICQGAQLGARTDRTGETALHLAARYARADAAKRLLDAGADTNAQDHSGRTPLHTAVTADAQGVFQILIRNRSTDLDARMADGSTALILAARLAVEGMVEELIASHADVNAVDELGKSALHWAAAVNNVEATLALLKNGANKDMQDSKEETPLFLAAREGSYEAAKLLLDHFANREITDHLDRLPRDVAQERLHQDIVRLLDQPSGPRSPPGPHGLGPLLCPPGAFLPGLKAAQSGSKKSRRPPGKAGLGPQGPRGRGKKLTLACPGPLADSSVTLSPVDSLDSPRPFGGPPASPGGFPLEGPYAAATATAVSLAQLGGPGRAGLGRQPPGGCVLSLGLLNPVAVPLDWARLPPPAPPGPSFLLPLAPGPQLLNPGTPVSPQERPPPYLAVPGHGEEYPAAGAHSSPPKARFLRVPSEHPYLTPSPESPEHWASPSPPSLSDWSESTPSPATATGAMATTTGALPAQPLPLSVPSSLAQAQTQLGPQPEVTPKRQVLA

| Compound | composite z-score [1] | z-score [2] | z-score [3] | z-score [4] | composite z-score [5] | z-score [6] | composite z-score [7] | composite z-score [8] | composite z-score [9] | composite z-score [10] |
| --- | --- | --- | --- | --- | --- | --- | --- | --- | --- | --- |
| CCCCC(=C=CC[C@H](O)c1ccc(OCCO)cc1)C[C@H](O)COCc1ccccc1 | 0.857 | 0.85 (inactive) | -1.43 (inactive) | -0.374 (inactive) | 1.36 | 0.125 (inactive) | -0.116 | 0.395 | -0.36 | 0.0028 |
| C=C(C(=O)CC[C@H](OC(=O)c1ccccc1-c1ccccc1C(=O)O)c1ccccc1OCCO)C(C)C | 1.41 | 0.574 (inactive) | -0.788 (inactive) | -0.927 (inactive) | 1.46 | 0.968 (inactive) | -0.199 | 0.695 | 0.257 | -0.194 |
| COCCOC(=O)N1C(=O)[C@@]2(c3cc(C#CC4(O)CCCCCC4)ccc31)[C@H](c1ccc(OCCO)cc1)N1[C@H](c3ccccc3)[C@H](c3ccccc3)OC(=O)[C@H]1[C@@H]2C(=O)Nc1nc2ccccc2s1 | 1.54 | 1.76 (inactive) | 1.05 (inactive) | 2.93 (inactive) | 1.57 | 0.11 (inactive) | 0.225 | 1.42 | 1.05 | 0.219 |
| CCCCCN1CC=CC23O[C@@H]4/C=C\CCC(C)OC(=O)C4[C@H]2C(=O)N(CCCCCCO)[C@@H]3C1=O (stereo not given in full) | 0.523 | 0.735 (inactive) | 0.157 (inactive) | -0.635 (inactive) | 1.79 | 1.24 (inactive) | -0.119 | 0.296 | 0.109 | -0.126 |
| C=CCNC(=O)[C@@H]1[C@H]2C(=O)O[C@H](c3ccccc3)[C@H](c3ccccc3)N2[C@H](c2ccc(OCCO)cc2)[C@@]12C(=O)N(C(=O)OCCOC)c1ccc(C#CCCO)cc12 | 1.55 | -0.0915 (inactive) | 0.269 (inactive) | 4.08 (inactive) | 1.85 | 2.17 (inactive) | -0.0861 | 0.916 | 1.1 | -0.0088 |
| COCCOC(=O)N1C(=O)[C@@]2(c3ccccc31)[C@H](c1ccccc1OCCO)N1[C@H](c3ccccc3)[C@H](c3ccccc3)OC(=O)[C@H]1[C@@H]2C(=O)N1CCCCCCC1 | 1.54 | 1.3 (inactive) | 1.35 (inactive) | 5.52 (inactive) | 4.47 | -0.489 (inactive) | 1.97 | 1.78 | 1 | 1.48 |
| COCCOC(=O)N1C(=O)[C@@]2(c3cc(C#CCNC(N)=O)ccc31)[C@H](c1ccc(O)cc1)N1[C@H](c3ccccc3)[C@H](c3ccccc3)OC(=O)[C@H]1[C@@H]2C(N)=O | -1.22 | 0.878 (inactive) | 0.0929 (inactive) | 0.374 (inactive) | -0.841 | 1.04 (inactive) | -0.294 | -1.99 | -1.15 | -0.406 |
| [N-]=[N+]=NC[C@H](Cc1ccccc1)NC(=O)c1ccccc1 | 0.376 | -1.02 (inactive) | -2.38 (inactive) | -1.27 (inactive) | 0.214 | 1.56 (inactive) | -0.0666 | 0.014 | -0.371 | -0.14 |
| COc1ccc(C(O)C2C=CC3C(=O)N(c4ccccc4)C(=O)C3N2Nc2ccc(C(C)C)cc2)c2ccccc12 (stereo not given) | 1.56 | 0.254 (inactive) | 0.227 (inactive) | -0.519 (inactive) | 3.61 | -1.08 (inactive) | 0.204 | 0.0754 | 1.07 | -0.0019 |
| CCOC(=O)C=Cc1cc(F)ccc1O | 0.311 | -26.6 (active) | -15.2 (active) | -1.06 (inactive) | 0.905 | -0.624 (inactive) | -0.0446 | -0.173 | -0.18 | -0.233 |
| O=C1C2C=CC(C(O)c3ccc4c(c3)OCO4)N(Nc3ccccc3)C2C(=O)N1c1ccccc1 (stereo not given) | 1.46 | -0.293 (inactive) | 0.292 (inactive) | 0.593 (inactive) | 3.05 | -0.784 (inactive) | 0.266 | -0.0526 | 1.1 | 0.11 |
| C=C(CCCC)C(=O)CC[C@H](OC(C)=O)c1ccc(OCCO)cc1 | -0.0507 | -1.62 (inactive) | -6.78 (inactive) | -2.54 (inactive) | -0.835 | 2.19 (inactive) | -0.269 | -0.469 | -0.829 | -0.16 |
| C=C(C(=O)CC[C@@H](OC(=O)c1ccccc1-c1ccccc1C(=O)O)c1ccccc1OCCO)C(C)C | 1.55 | -1.28 (inactive) | -0.832 (inactive) | -1.88 (inactive) | 1.14 | 0.293 (inactive) | -0.0617 | 1.36 | 1.05 | -0.112 |
| O=C1[C@@H]2[C@@H](CC(COc3ccccc3)=C3[C@@H](CCc4ccccc4)OB(O)C[C@@H]32)C(=O)N1Cc1ccccc1 | -0.0537 | -0.402 (inactive) | -1.04 (inactive) | 0.297 (inactive) | 0.828 | -0.874 (inactive) | -0.274 | 0.204 | 0.359 | -0.116 |
